# Test results from PubChem BioAssay (NCI).
# The panel holds about 83,000 compounds, 20% with a hit somewhere; the sample as a whole holds those more often.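 Treatment: one concentration, 48 hours, 96-well format. Scoring: percent growth, with anything below 10 considered active.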 A number with no mark means an inactive call. The source made the active and inactive calls.
# Assays:
# Test in all cases: NCI-60 one-dose screen, 48 h (100 = growth as untreated, 0 = no growth, -100 = all killed)
# Conditions in all cases: 10 µM unless noted
# SK-MEL-2 melanoma = tested on: SK-MEL-2 melanoma
# SN12C renal = tested on: SN12C renal
# UO-31 renal = tested on: UO-31 renal
# TK-10 renal = tested on: TK-10 renal
# ACHN renal = tested on: ACHN renal
# CAKI-1 renal = tested on: CAKI-1 renal
# A498 renal = tested on: A498 renal
# MOLT-4 leukemia = tested on: MOLT-4 leukemia
# SR leukemia = tested on: SR leukemia
# RPMI-8226 leukemia = tested on: RPMI-8226 leukemia
# OVCAR-8 ovarian = tested on: OVCAR-8 ovarian
# OVCAR-5 ovarian = tested on: OVCAR-5 ovarian
# OVCAR-4 ovarian = tested on: OVCAR-4 ovarian
# SK-OV-3 ovarian = tested on: SK-OV-3 ovarian
# IGROV1 ovarian = tested on: IGROV1 ovarian
# OVCAR-3 ovarian = tested on: OVCAR-3 ovarian
# NCI/ADR-RES ovarian = tested on: NCI/ADR-RES ovarian
# HS 578T breast = tested on: HS 578T breast
SMILES,growth (SK-MEL-2 melanoma),growth (SN12C renal),growth (UO-31 renal),growth (TK-10 renal),growth (ACHN renal),growth (CAKI-1 renal),growth (A498 renal),growth (MOLT-4 leukemia),growth (SR leukemia),growth (RPMI-8226 leukemia),growth (OVCAR-8 ovarian),growth (OVCAR-5 ovarian),growth (OVCAR-4 ovarian),growth (SK-OV-3 ovarian),growth (IGROV1 ovarian),growth (OVCAR-3 ovarian),growth (NCI/ADR-RES ovarian),growth (HS 578T breast)
COC(=O)[C@H](Cc1cn(C)cn1)NC(=O)[C@@H](NC(=O)Nc1cc(C(F)(F)F)cc(C(F)(F)F)c1)C(C)(C)C,-88.7% [100 µM] (active),-91.8% [100 µM] (active),61.1% [100 µM],-82% [100 µM] (active),0.692% [100 µM] (active),55% [100 µM],-77% [100 µM] (active),-25.7% [100 µM] (active),-41.3% [100 µM] (active),-53.8% [100 µM] (active),-55.2% [100 µM] (active),39.7% [100 µM],-71.5% [100 µM] (active),-25.6% [100 µM] (active),-63% [100 µM] (active),-99.3% [100 µM] (active),78.1% [100 µM],–
COc1cc2c(c3c1c(=O)c1cccc(F)c1n3C)C=CC(C)(C)O2,113%,64.3%,-26.5% (active),95.2%,47.9%,-64% (active),90%,85.2%,48.8%,64.7%,85.2%,101%,101%,110%,75.4%,117%,83.9%,101%
BrCCCOc1ccc(Oc2ccc(OCCCBr)cc2)cc1,97.4%,95.3%,105%,108%,120%,112%,99.4%,96.4%,93.8%,98%,94.6%,122%,99%,123%,97.7%,123%,110%,92.8%
CCn1cnc(C[C@H](NC(=O)[C@@H](NC(=O)Nc2cc(C(F)(F)F)cc(C(F)(F)F)c2)C(C)(C)C)C(=O)OC)c1,-91% [100 µM] (active),-96.2% [100 µM] (active),-94.1% [100 µM] (active),-97.6% [100 µM] (active),-95.8% [100 µM] (active),-96% [100 µM] (active),-91.6% [100 µM] (active),-49% [100 µM] (active),-38.1% [100 µM] (active),-58.6% [100 µM] (active),-79.5% [100 µM] (active),-92.8% [100 µM] (active),-82.7% [100 µM] (active),-100% [100 µM] (active),-71.5% [100 µM] (active),-96.5% [100 µM] (active),7.32% [100 µM] (active),-2.17% [100 µM] (active)
CCN(CC)C(=O)C1(C)CCCC2(C)c3cc(OC(C)=O)ccc3CCC12 (stereo unspecified),80.3%,91.7%,54.4%,78.1%,80.7%,76.8%,83.9%,64.1%,62.8%,58.8%,86.4%,96.9%,71.2%,94.1%,79.9%,88.8%,85.8%,84.1%
CC(=O)NCCN,115%,104%,98.4%,109%,97.2%,84.7%,97.9%,102%,97%,105%,93.4%,102%,115%,116%,111%,113%,113%,103%
C=CCC(CCC(CC=C)C(=O)OCC)C(=O)OCC (stereo unspecified),106%,100%,88.5%,91.6%,108%,103%,120%,104%,86.7%,101%,95.2%,106%,102%,107%,102%,115%,109%,107%
O=C(CCl)NC1c2ccccc2Oc2ccccc21,63%,81.1%,92.1%,84.4%,72.4%,64.6%,97.3%,62.6%,33.7%,50.1%,61.2%,83.9%,56.5%,85.6%,46.1%,68.6%,101%,97.4%
CC(C)OCC1CO1 (stereo unspecified),123%,109%,95.8%,107%,98.7%,97.9%,117%,110%,102%,113%,113%,101%,115%,106%,110%,107%,109%,104%
CNc1nc2ncn(C)c2c(=O)[nH]1,94.3%,92%,83.3%,84.1%,71.5%,84.1%,96.4%,94.8%,–,97.4%,104%,86.7%,93.8%,104%,94.2%,113%,92.6%,105%
[N-]=[N+]=Nc1ncc(-c2ccc(C(F)(F)F)cc2)c(NC2CCCCCC2)n1,5.91% [100 µM] (active),42.5% [100 µM],22.1% [100 µM],45.3% [100 µM],26.8% [100 µM],-14.6% [100 µM] (active),32.9% [100 µM],16.9% [100 µM],-21.8% [100 µM] (active),-21% [100 µM] (active),37.2% [100 µM],65% [100 µM],28.9% [100 µM],71.6% [100 µM],36.3% [100 µM],7.63% [100 µM] (active),43.7% [100 µM],52.3% [100 µM]
CC(C)(C)c1cc(C[P+](c2ccc(Cl)cc2)(c2ccc(Cl)cc2)c2ccc(Cl)cc2)cc(C(C)(C)C)c1O,76.2%,91.6%,64.4%,105%,98.7%,84.2%,98.5%,35.7%,39.5%,10.9%,85.8%,105%,79.2%,88.9%,52.1%,90.3%,97.2%,105%
O=C(CCC(=O)N(CCO)CCO)N(CCO)CCO,102%,106%,86%,99.5%,107%,93.3%,120%,90.8%,89.8%,101%,103%,105%,105%,99%,98.1%,97.5%,108%,–
CCC(C)[C@H](NC(=O)Nc1cc(C(F)(F)F)cc(C(F)(F)F)c1)C(=O)N[C@@H](Cc1cn(C)cn1)C(=O)OC (stereo partly specified),-92.4% [100 µM] (active),-82% [100 µM] (active),-95.3% [100 µM] (active),-98.7% [100 µM] (active),-98.4% [100 µM] (active),-99.6% [100 µM] (active),-94.4% [100 µM] (active),-54.9% [100 µM] (active),-37.8% [100 µM] (active),-65.7% [100 µM] (active),-78.3% [100 µM] (active),-93.7% [100 µM] (active),-96.7% [100 µM] (active),-100% [100 µM] (active),-81.5% [100 µM] (active),-97.6% [100 µM] (active),-49.2% [100 µM] (active),-18.6% [100 µM] (active)
CCCCN(CCCC)c1ccc(C(=O)O)cc1,83.5%,97.9%,82.9%,86.3%,105%,103%,98.2%,99%,–,102%,105%,108%,101%,98.5%,99.3%,106%,106%,109%
CCCC[N+](C)(N)CCCC,108%,104%,91.7%,109%,99.7%,94.4%,115%,94.6%,–,94.3%,99.2%,103%,108%,102%,119%,113%,119%,115%
CC1CCCCC[N+]12CCCC2 (stereo unspecified),101%,101%,88.8%,100%,101%,98.7%,109%,99.2%,91.7%,100%,101%,106%,113%,98.1%,102%,116%,111%,112%
